This is one part of the list. Inconclusive results are not listed. Activity calls are given as the source filed them.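 The calls were made as follows: active = dose curves showing G6PC suppression whose half-maximal dose is at most twice the top valid dose; inconclusive = flat curves with moderate negative activity, or unreliable fits; inactive = the rest.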
Assay: hepatocyte G6PC expression decrease – cell-based, hepatocytes, RT-qPCR, cherry-picked samples, PGC-1a acetylation activator project, dose response (AID 743463);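 also: G6PC expression relative to GAPDH housekeeping gene as delta delta Ct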
Conditions: primary mouse hepatocytes, G6PC mRNA qPCR, forskolin; series mostly up to 26 µM
For `CCOc1ccccc1CN1CCN(C2CCC2)CC1CCO` (stereo not given), the outcome was “inactive”. With `CC(C)CCNc1nc(N2CCCC2)c2c(c1C#N)CCN(C)C2` the outcome was “inactive”. For `CCCCC(=O)Nc1ccc(C(=O)NCCCn2ccnc2)cc1`, the outcome was “inactive”. For `Cc1cc(C(=O)NNS(=O)(=O)c2ccccc2C(F)(F)F)nn1C(C)(C)C`, the outcome was “inactive”. With `CCOC(=O)c1c(NC(=O)CSc2cn(CC)c3ccccc23)sc2c1CCC2` the outcome was “inactive”. For `COc1ccc(-n2nnnc2CNC(=O)c2ccc3ccccc3c2)cc1`, the outcome was “inactive”. With `Cc1ccc(OCC(=O)NCCCNC(=O)c2cccnc2)cc1C` the outcome was “inactive”. With `CCC(C)(C)n1nnnc1C(c1ccccc1OC)N1CCSCC1` (stereo not given) the outcome was “inactive”. For `Cc1ccc(S(=O)(=O)Nc2ccc3c(c2)C(=O)N([C@@H](C)CO)C[C@@H](C)[C@H](CN(C)C(=O)Nc2cccc4ccccc24)OCCCC[C@H](C)O3)cc1`, the outcome was “inactive”. In the case of `CCOC(=O)c1c(-c2ccc(C)cc2C)csc1NC(=O)CSc1nnnn1C`, the outcome is reported as “inactive”. With `O=C(NCc1ccccc1)C(c1ccccc1)N(C(=O)c1csnn1)c1ccc(F)cc1` (stereo not given) the outcome was “inactive”. With `O=C(NCCC1CCCCN1S(=O)(=O)c1cccs1)C(=O)Nc1ccc(F)cc1F` (stereo not given) the outcome was “inactive”. With `Cc1cc(C)c2c(-n3cccc3)c(C(=O)NNS(=O)(=O)c3ccc(F)cc3)sc2n1` the outcome was “inactive”. For `COc1ccc(Nc2nnc(C)c3ccccc23)cc1`, the outcome was “inactive”. For `O=S(=O)(NCc1ccccc1Br)c1ccccc1Br`, the outcome was “inactive”.

Reference: PubChem BioAssay AID743463 (Broad Institute, 2014)
